According to PubChem BioAssay (NCATS):
Values joined by “and” are separate entries in the source; they are usually repeats but may differ in a detail not shown here. Equal entries are not always repeated. Records with an inconclusive call do not appear. Where a call stands in place of a potency, no number is given. A number with no mark means an inactive call. Active and inactive are the calls of the source. Unless noted, the call rests on the fitted dose curve; in most records, active means well fitted curve in the direction sought with a large enough effect; inconclusive means small, poorly fitted or top-dose-only effect, or another doubt; inactive means no such curve, though single readings can be large; an effect the other way counts as inactive or inconclusive.

Experiments:
[1] = molecular target: Cellular tumor antigen p53 (Homo sapiens) (UniProt P04637); experiment: Primary qHTS for small molecule compounds that upregulate eGFP-tagged delta133p53alpha (in N-terminal) cells. (AID 2060322); conditions: NCI-H358 eGFP-delta133p53alpha fluorescence, 24 h; activation: stronger effect = higher value;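 further: cells pre-induced with doxycycline then dosed without doxycycline; series mostly up to about 56 µM; nearly all actives have a fitted effect of over 75% in size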
Method in brief: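 NCI-H358 cells pre-induced 24 h with 10 ng/ml doxycycline for eGFP-delta133p53alpha, plated dox-free and exposed 24 h at 37C to titrated compounds. Fixed, Hoechst-stained; gated GFP peak intensity by laser scanning cytometry, normalized to DMSO (0%) and 57.5 uM 5-azacytidine (100%).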

[2] = molecular target: Cellular tumor antigen p53 (Homo sapiens) (UniProt P04637); experiment: Primary qHTS for small molecule compounds that upregulate eGFP-tagged delta133p53alpha (in C-terminal) cells. (AID 2060324); further: potency means the concentration at half of the fitted maximal effect
Method in brief: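 Read-out: gated-cell GFP peak intensity (laser scanning cytometer), plate-normalized with DMSO as 0% activity, after 24 h compound exposure at 37C. Cells were C-terminal eGFP-tagged delta133p53alpha NCI-H358, doxycycline-induced (100 ng/ml, 24 h) before plating.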

[3] = molecular target: Aldehyde dehydrogenase, mitochondrial (Homo sapiens) (UniProt P05091); experiment: qHTS for Inhibitors of the Aldehyde Dehydrogenase Family (ALDH2) Validation screens (AID 2061302; active means well fitted inhibition curve with a large enough effect; title and protocol of this record describe different tests)
[4] = molecular target: Retinaldehyde dehydrogenase 3 (Homo sapiens) (UniProt P47895); experiment: qHTS for Inhibitors of the Aldehyde Dehydrogenase Family (ALDH1A3) Validation screen (AID 2061312); further: nearly all actives have a fitted effect of over 45% in size

Cellular tumor antigen p53 (Homo sapiens), sequence (P04637 whole entry, looked up): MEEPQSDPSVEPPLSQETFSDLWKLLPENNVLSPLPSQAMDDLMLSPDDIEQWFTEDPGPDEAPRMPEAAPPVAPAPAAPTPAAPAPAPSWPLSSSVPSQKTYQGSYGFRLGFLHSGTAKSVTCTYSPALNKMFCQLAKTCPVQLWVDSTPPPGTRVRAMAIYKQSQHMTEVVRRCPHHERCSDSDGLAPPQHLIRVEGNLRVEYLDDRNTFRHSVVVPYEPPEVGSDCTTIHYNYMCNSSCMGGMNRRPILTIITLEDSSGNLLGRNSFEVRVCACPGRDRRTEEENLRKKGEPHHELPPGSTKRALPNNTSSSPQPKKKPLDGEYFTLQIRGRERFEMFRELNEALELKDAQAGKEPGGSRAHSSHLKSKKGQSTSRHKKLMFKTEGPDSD

Row | SMILES | activation [1] | Potency [2] | Potency [3] | Potency [4]
1 | N=C(N)c1ccccc1 | -12.8% | inactive | inactive | inactive
2 | O=C1NC(=O)c2c1c(-c1ccccc1)cc1[nH]c3ccc(O)cc3c21 | -2.02% | 26.9 µM (active) | inactive | inactive
3 | CC(=O)OC(C)C[N+](C)(C)C (stereo not drawn) | 10.7% and 1.73% | inactive | inactive | inactive
4 | COc1ccccc1N1CCN(CCCCN2C(=O)c3ccccc3C2=O)CC1 | -14.4% | inactive | inactive | inactive
5 | COCCCC/C(=N\OCCN)c1ccc(C(F)(F)F)cc1 | -6.69% and 3.07% | inactive | inactive | inactive
6 | CCCC1O[C@@H]2C[C@H]3[C@@H]4CCC5=CC(=O)C=C[C@]5(C)[C@H]4[C@@H](O)C[C@]3(C)[C@]2(C(=O)CO)O1 (stereo partly drawn) | -22.8% | inactive | inactive | inactive
7 | CC(C)C[C@H](NC(=O)C1OC1C(=O)O)C(=O)NCCCCN=C(N)N (stereo partly drawn) | -1.96% | inactive | inactive | inactive
8 | CC1C(=O)N(C)C(=O)c2nc[nH]c21 (stereo not drawn) | -19.1% | inactive | inactive | inactive
9 | CC[N+](C)(C)c1cccc(O)c1 | 3.57% | inactive | inactive | inactive
10 | O=C(O)CP(=O)(O)O | -13% and 17.7% | inactive | inactive | inactive
11 | CC(C)(C)NCC(O)c1cc(O)cc(O)c1 (stereo not drawn) | 2.51% and 8.65% | inactive | inactive | inactive
12 | CN1C(=O)CC[C@H]1c1cccnc1 | -11.7% and 28% | inactive | inactive | inactive
13 | NOCC(=O)O | -16.6% | inactive | inactive | inactive
14 | COc1cc(C(O)C(=O)O)ccc1O (stereo not drawn) | -11.9% | inactive | inactive | inactive
15 | CNCCC(Oc1ccccc1OC)c1ccccc1 (stereo not drawn) | -3.68% | inactive | inactive | inactive
16 | O=C(Nc1ccccc1)c1cc([N+](=O)[O-])ccc1Cl | 24.9% | inactive | inactive | inactive

Row | SMILES | activation [1] | Potency [2] | Potency [3] | Potency [4]
17 | COc1cc([C@@H]2c3cc4c(cc3[C@H](O)C3COC(=O)[C@@H]32)OCO4)cc(OC)c1OC (stereo partly drawn) | -47.3% | inactive | inactive | inactive
18 | NC(=O)CC[C@H](N)C(=O)O | 18.7% | inactive | inactive | inactive
19 | C#CC(N)CCC(=O)O (stereo not drawn) | -41.5% | inactive | inactive | inactive
20 | N=C(N)SCCN | -11.7% | inactive | inactive | inactive
21 | O=C(O)C1CCCNC1 (stereo not drawn) | -25.6% | inactive | inactive | inactive
22 | COC(=O)C(N)Cc1ccc(Cl)cc1 (stereo not drawn) | -12% | inactive | inactive | inactive
23 | COc1cc(Cc2cnc(N)nc2N)cc(OC)c1OC | -5.08% and -24.5% | inactive | inactive | inactive
24 | CCCCCCCCCCCCCCSCC(=O)O | -11% | inactive | inactive | inactive
25 | Cc1nc2sccn2c(=O)c1CCN1CCC(=C(c2ccc(F)cc2)c2ccc(F)cc2)CC1 | -20.9% and -40.8% | inactive | inactive | inactive
26 | CC(C)(C)c1ccc(/C=C/C(=O)Nc2ccc3c(c2)OCCO3)cc1 | -15.3% | inactive | inactive | inactive
27 | NC(N)=N/N=C/c1c(Cl)cccc1Cl | 35% | inactive | inactive | inactive
28 | Nc1cc(=O)[nH]c(N)n1 | -34.3% and -22.6% | inactive | inactive | inactive
29 | C[N+](C)(C)CCOC(N)=O | -23.4% and -15.4% | inactive | inactive | inactive
30 | O=P(O)(O)C(Cl)(Cl)P(=O)(O)O | -11.2% | inactive | inactive | inactive
31 | COc1cc2nc(N3CCN(C(=O)C4COc5ccccc5O4)CC3)nc(N)c2cc1OC (stereo not drawn) | 6.69% and -16.6% and -33.1% | inactive | inactive | inactive
32 | C[C@@H](NCCc1ccc(O)cc1)[C@@H](O)c1ccc(O)cc1 | -21.6% | inactive | inactive | inactive
